# DRD3 agonist: qHTS of D3 Dopamine Receptor Agonist: qHTS; D(3) dopamine receptor (Homo sapiens), P35462; D3R DiscoveRx beta-arrestin cells, luminescence, 90 min; max activation, %; actives 0.58% (n = 410,000); AID 652048, 2013; in the data active = max activation above about 30%; also: 0% is about no effect
# Target sequence (P35462 whole entry, looked up): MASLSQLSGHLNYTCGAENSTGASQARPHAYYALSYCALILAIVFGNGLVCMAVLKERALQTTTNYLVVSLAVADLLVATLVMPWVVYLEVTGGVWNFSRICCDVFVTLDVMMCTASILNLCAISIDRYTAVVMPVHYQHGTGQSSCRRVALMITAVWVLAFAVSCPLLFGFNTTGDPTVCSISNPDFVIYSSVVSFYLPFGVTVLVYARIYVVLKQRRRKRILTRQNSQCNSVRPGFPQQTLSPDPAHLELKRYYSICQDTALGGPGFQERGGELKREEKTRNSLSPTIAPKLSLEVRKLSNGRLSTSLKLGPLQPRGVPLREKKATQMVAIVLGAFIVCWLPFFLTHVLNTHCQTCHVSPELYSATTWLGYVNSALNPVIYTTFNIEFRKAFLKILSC
#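 Agonist-mode cell screen: cells plated at 1500/well and incubated overnight at 37 °C, then exposed to library compounds for 90 min at 37 °C. Detection reagent was added for 30–60 min at room temperature, and luminescence was read.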
# Integrin act MD: qHTS for Activators of Integrin-Mediated Alleviation for Muscular Dystrophy. alpha7betagal myoblasts, beta-gal FDG fluorescence, 48 h. Potency, µM (titrated, usually from 38.3 µM), for the others: at the highest dose activation, usual class: activators. AID 624291, 2012. actives 0.064% (n = 350,000); active = well fitted activation curve with a large enough effect; inconclusive = small, poorly fitted or top-dose-only effect; inactive = no such curve, though single readings can be large or run the other way;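 also: potency is read from the fitted curve at half-maximal effect; 100% = response of the positive control SU9516; nearly all actives have a fitted effect of over 60% in size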
#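 Alpha7betagal+/- myoblasts (passage 13) were plated 16-24 hr, then exposed to compounds (1:260 dilution of DMSO stock) for 48 hours at 37C. After MPER lysis, β-galactosidase reporter activity was read as FDG fluorescence (ex 480/em 540) after 30 minutes.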
# D3 antag: qHTS of D3 Dopamine Receptor Antagonist: qHTS | D(3) dopamine receptor (Homo sapiens), P35462 | D3R cells, DiscoveRx beta-arrestin luminescence, antagonist mode; hits give low values | AID 652054, 2013 | max response, negative = inhibition, % | actives 2.5% (n = 360,000); in the data active = max response below about -50%; inconclusive = no clear call, values can overlap the other calls; also: % is scaled to controls: 0 for no effect and ±100 for the full control effect
#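 Cells plated overnight at 1500 cells/well, then exposed to library compounds with dopamine controls for 90 minutes at 37 degrees C. DiscoveRx reagent added for 30–60 minutes at room temperature; luminescence read, quantitative HTS format.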
# * marks the source's active call; other numbers are inactive results; u = inconclusive; x = not tested or not shown. Most compounds without a hit are left out; they make up all but 2.9% or so of the library.
SMILES,DRD3 agonist,Integrin act MD,D3 antag
Cc1c(C(=O)N/N=C/c2ccccc2)sc(=S)n1C,-1.6,24.3%,u
Cc1ccc(S(=O)(=O)N(C)c2ccc(OC(=O)c3cccs3)cc2)cc1C,0.5,13.3%,14.5
CCc1nc(-c2ccc(OC)c(OC)c2)cc2cc(OC)c(OC)cc12,36.1*,-1.3%,53.1
CCc1ccccc1NC(=S)N(CCN(C)C)C(C)c1cccnc1 (centres undefined),4.3,-24.2%,-0.1
CCCc1nnc(NC(=O)c2cc(=O)c3cc(C)c(C)cc3o2)s1,2.1,x,x
OC(CSc1c(Cl)cccc1Cl)CN1CCN(c2ccccc2F)CC1 (centres undefined),20.4,-26.5%,-56.0*
CSCCC(c1nnnn1C1CCCCC1)N1CCN(C/C=C/c2ccccc2)CC1 (centres undefined),-9.7,x,-89.4*
CCOc1ccc(CCNC(=O)c2cc3c(-c4cccc(OC)c4)nn(C)c3s2)cc1OCC,15.7,x,x
O=C(C[n+]1ccc2ccccc2c1)c1ccccc1,-3.4,0.0%,-5.5
COc1ccccc1C(CNC(=O)c1cccc(S(=O)(=O)Nc2ccc(F)cc2)c1)N1CCCC1 (centres undefined),-17.1,-37.0%,-19.8
Clc1cccc(N2CCN(Cc3nnc(-c4ccccc4)o3)CC2)c1,23.8,-1.7%,u
COC(=O)CC1N(S(=O)(=O)c2ccc(C)cc2)c2ccccc2C1(C(=O)OC)C(=O)OC (centres undefined),-10.0,x,-2.5
COc1ccc(NS(=O)(=O)c2ccc(NC(=O)c3ccc(Br)cc3)cc2)nn1,2.0,29.9%,19.9
Cc1ccc(S(=O)(=O)NC(C)(C)CN2CCC(Cc3ccccc3)CC2)cc1,-19.0,-60.2%,-58.8*
COC(=O)c1ccc(N(CC(=O)NC2CCCC2)C(=O)CNC(=O)c2cccs2)cc1,-29.5,0.0%,-28.6
COc1ccc(CN2CCN(c3ccc(F)cc3)CC2)c(OC)c1OC,-15.6,-33.2%,-25.5
O=C(NC[C@@H]1CCCO1)c1cccc2c1C(=O)c1ccc(Cl)cc1S2(=O)=O,4.9,-14.2%,37.8
CCOC(=O)c1ccc(NC(=O)/C=C/c2cccs2)cc1,7.8,8.0%,5.2
COc1ccc(-c2nc(-c3ccc(NC(=O)c4ccncc4)cc3)no2)cc1OC,49.7*,-15.2%,70.1
CC(C)CC(=O)NC(NC(=S)Nc1sc2c(c1C#N)CCCC2)C(Cl)(Cl)Cl (centres undefined),-4.9,-24.9%,-83.2*
COC(=O)c1ccccc1NC(=O)CN1CCCCC1,-2.3,-27.2%,11.1
CC1CCN(CCCNC(=O)C2CCCN(c3ncnc4c3nc3n4CCCCC3)C2)CC1 (centres undefined),-5.6,1.6%,-15.8
O=C(c1noc2c1CCCCC2)N1CCN(c2cccc(C(F)(F)F)c2)CC1,52.1*,x,x
COc1ccc(NC(=S)Nc2ccc(N)c([N+](=O)[O-])c2)cc1,-1.1,-4.0%,-81.9*
COc1ccc(CN(C)C(c2ccccc2)c2nnnn2-c2ccccc2C)c(OC)c1C (centres undefined),-12.5,-35.3%,0.0
SMILES,DRD3 agonist,Integrin act MD,D3 antag
Cc1ccc(CN(C)C(=O)c2cccc(S(=O)(=O)N3CCCC3)c2)cc1,-2.0,-4.2%,-9.3
c1ccc(OCCCCN2CCCCC2)cc1,-7.2,12.1%,u
OC(COc1c(Br)cc(Br)cc1Br)CN1CCOCC1 (centres undefined),2.5,4.7%,0.0
Nc1ccc2c3c(cccc13)-c1ccccc1-2,30.0*,2.9%,17.0
COc1ccc(CCNS(=O)(=O)c2c(C)nc3sccn3c2=O)cc1OC,8.5,x,x
CCC(=O)Nc1ccc(C(=O)N/N=C/c2c(C)[nH]c3ccccc23)cc1,-5.5,-21.9%,-23.2
CCCNC(=O)c1cc(C2CCCCN2S(C)(=O)=O)on1 (centres undefined),-26.3,x,-90.8*
CC1(C)CC(NC(=O)COc2cc3oc(=O)c4c(c3cc2Cl)CCC4)CC(C)(C)N1,-4.5,-59.5%,-19.0
Cc1cccc(N2C(=O)CS/C2=N\NC(=O)c2ccc(Br)cc2)c1C,-3.4,27.1%,-78.9*
CC1(C(=O)Nc2ccc3c(c2)OCCO3)CSCC(=O)N1CCCN1CCOCC1 (centres undefined),0.7,x,-12.3
c1ccc(Nc2nc(NCc3ccco3)c3ccccc3n2)cc1,3.2,-41.1%,-11.7
CS/C(=C\[N+](=O)[O-])Nc1ccc(Cl)cc1,-16.3,-8.7%,-83.7*
Cc1ccc(S(=O)(=O)C=CS(=O)(=O)c2ccc(C)cc2)cc1,-17.0,-60.8%,-99.4*
CC(C)C(=O)Nc1csc(C(F)(F)F)c1-c1ccccc1,3.8,-0.4%,25.1
N#Cc1nc(COc2ccccc2)oc1N1CCN(Cc2ccccc2)CC1,4.7,36.3%,9.0
Cc1nnc(SCC(=O)Nc2sc3c(c2C#N)CCCC3)[nH]c1=O,-9.3,12.7%,-54.1*
COC(=O)c1ccsc1NC(=O)CS(=O)(=O)c1ccccc1,-14.7,-3.7%,-101.8*
CCCCN(CC)CCCNC(=O)c1cc2cc3ccc(OC)cc3nc2o1,-1.5,-58.1%,-71.8*
C#CCN(C)CC/C=C1\c2ccccc2CSc2ccccc21,-20.5,2.5%,-71.4*
CCOC(=O)C(NC(C)=O)(Nc1ccc(S(N)(=O)=O)cc1)C(F)(F)F (centres undefined),5.0,-8.1%,-19.3
CC(C)c1cccc(OCCN2CCCC2)c1,-19.2,8.5%,-99.8*
O=C(CSc1nc(O)cc(=O)[nH]1)C1CC1,-0.6,16.7%,-2.0
CCCOc1ccc(Cc2nn[nH]n2)cc1,-1.5,12.6%,-6.6
Cc1nc(-c2cccnc2)sc1C(=O)Nc1ccc(F)cc1F,0.6,-12.2%,-1.8
COC(=O)[C@@]1(Sc2ccc(C)cc2)CC(=O)N[C@@H]1c1ccco1,1.3,x,6.6
SMILES,DRD3 agonist,Integrin act MD,D3 antag
O=C(Nc1cccc2c1CCCC2)c1cc(C2CCCCN2C(=O)OCCF)on1 (centres undefined),-25.3,x,18.9
CC1CCCC(C)N1CCCNC(=O)c1csc2c1CCCCC2 (centres undefined),-4.3,10.8%,-19.7
O=C1c2ccccc2S(=O)(=O)N1Cc1cc(=O)n2ccsc2n1,-4.6,-20.8%,-75.5*
COc1ccc(C2=Nc3ccc(OC(F)(F)F)cc3NC(c3cccnc3)=N2)cc1,36.5*,x,x
COc1cccc(-c2sc3ccc(OC)cc3c2C#CC2(O)CCCCC2)c1,12.2,-1.4%,71.9
CCc1nnc(NS(=O)(=O)c2ccc(NC(=O)/C=C/c3ccccc3Cl)cc2)s1,2.2,19.0%,10.1
CC(NC(=O)COc1ccccc1-c1ccccc1)c1ccccc1 (centres undefined),-5.3,18.6%,2.4
O=C(Nc1cccc(-c2nc3ncccc3o2)c1)c1ccccc1,0.3,18.5%,36.0
CCn1c(SCC(=O)Nc2sc3c(c2C#N)CCCC3)nnc1-c1ccco1,-4.7,-4.9%,-72.0*
CCc1ccc(NC(=O)CN2CCN(C3CCCCC3)C(=O)C2=O)cc1,-10.7,x,x
